Reference: PubChem BioAssay (EPA / NIEHS)
Several values for one entry are separate records, joined by “and”; a condition that tells them apart may be missing. Equal values may be shown once. Records with an inconclusive call do not appear. Activity calls are given as the source filed them. Rule for the calls: active = hit-call score of the fitted dose curve at least 0.9, where 1 is the maximum; inconclusive = response in the unintended direction; inactive = score below 0.9.

Target: Glucocorticoid receptor (Homo sapiens) (UniProt P04150)
Sequence (P04150 whole entry, looked up): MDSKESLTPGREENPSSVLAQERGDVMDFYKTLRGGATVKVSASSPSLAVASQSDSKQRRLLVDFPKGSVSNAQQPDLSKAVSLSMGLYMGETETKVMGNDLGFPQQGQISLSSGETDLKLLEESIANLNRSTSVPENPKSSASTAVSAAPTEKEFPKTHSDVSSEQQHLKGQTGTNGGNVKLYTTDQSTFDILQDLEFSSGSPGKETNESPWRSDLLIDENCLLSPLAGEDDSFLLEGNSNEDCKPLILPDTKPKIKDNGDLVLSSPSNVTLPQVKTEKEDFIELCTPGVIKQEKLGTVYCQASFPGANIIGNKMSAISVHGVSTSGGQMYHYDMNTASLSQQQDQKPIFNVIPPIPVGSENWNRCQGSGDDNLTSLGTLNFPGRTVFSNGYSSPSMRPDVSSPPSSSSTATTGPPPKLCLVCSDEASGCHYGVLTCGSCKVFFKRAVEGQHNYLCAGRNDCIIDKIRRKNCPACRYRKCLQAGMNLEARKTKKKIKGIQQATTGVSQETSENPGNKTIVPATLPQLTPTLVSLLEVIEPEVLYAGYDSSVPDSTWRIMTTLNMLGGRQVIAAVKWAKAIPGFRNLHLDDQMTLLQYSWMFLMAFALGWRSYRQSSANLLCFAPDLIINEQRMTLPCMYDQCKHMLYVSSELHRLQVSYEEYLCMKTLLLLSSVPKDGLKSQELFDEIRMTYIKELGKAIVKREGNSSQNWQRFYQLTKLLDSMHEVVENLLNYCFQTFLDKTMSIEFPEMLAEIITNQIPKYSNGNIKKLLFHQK
Assay: NVS_NR_hGR: NovaScreen (NVS) Nuclear Receptor Binding Assay for human Glucocorticoid Receptor (GR) (AID 2283363);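 for AC50: activity is loss of specific radioligand binding signal relative to DMSO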
Summary of the method: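 Single-readout cell-free binding: radioligand plus extracted receptor, 16-hour dosing, filter radiodetection; 25 uM duplicate primary, concentration series secondary.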

Q: For `Oc1c(Cl)c(Cl)c(Cl)c(Cl)c1Cl`, which outcome is on record?
A: inactive

Q: For `OCC(O)CO`, which AC50 is on record?
A: 4.96 µM (active)

Q: With `ClC1=C(Cl)[C@]2(Cl)[C@@H]3[C@@H]4C[C@@H]([C@H]5O[C@@H]45)[C@@H]3[C@@]1(Cl)C2(Cl)Cl` as the compound, how does the outcome read?
A: inactive

Q: Which AC50 does the source give for `CCC(=O)O[C@H]1CC[C@H]2[C@@H]3CCC4=CC(=O)CC[C@]4(C)[C@H]3CC[C@]12C` here?
A: 2.45 µM (active) and 896 nM (active) and 841 nM (active)

Q: For `Oc1ccc(C(c2ccc(O)cc2)(C(F)(F)F)C(F)(F)F)cc1`, which AC50 is on record?
A: 726 nM (active) [middle of 4 runs]

Q: With `O=C(O)C(F)(F)C(F)(F)C(F)(F)C(F)(F)C(F)(F)C(F)(F)C(F)(F)C(F)(F)C(F)(F)F` as the compound, how does the outcome read?
A: inactive

Q: How did the AC50 turn out when `C[C@]12CCC(=O)C=C1CC[C@@H]1[C@@H]2CC[C@@]2(C)[C@H]1CC[C@]2(C)O` was run?
A: 401 nM (active) and 201 nM (active) and 306 nM (active)

Q: `CCOC(=O)C(O)(c1ccc(Cl)cc1)c1ccc(Cl)cc1` was tested. Which outcome did it give?
A: inactive

Q: For `CC(C)(c1ccccc1)c1ccc(O)cc1`, which AC50 is on record?
A: 5.28 µM (active) and 6.67 µM (active) and 16.2 µM (active)

Q: For `CCCCCCCCCC[N+](C)(C)CCCCCCCCCC`, which AC50 is on record?
A: 5.53 µM (active)

Target: guinea pig Sigma Receptor, Non-selective Binding, SIGMAR1 (gene 100135589) (UniProt Q60492)
Sequence (Q60492 whole entry, looked up): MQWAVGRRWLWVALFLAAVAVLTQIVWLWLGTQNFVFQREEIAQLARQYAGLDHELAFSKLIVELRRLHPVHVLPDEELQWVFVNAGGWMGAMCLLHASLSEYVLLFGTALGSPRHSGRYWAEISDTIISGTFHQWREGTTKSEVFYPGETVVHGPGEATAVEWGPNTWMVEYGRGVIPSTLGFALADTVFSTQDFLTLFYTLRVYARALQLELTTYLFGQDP
Assay: NVS_OR_gSIGMA_NonSelective: NovaScreen (NVS) Nuclear Receptor Binding Assay for guinea pig Sigma Receptor, Non-selective Binding (AID 2283367)
Summary of the method: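 Test chemicals were screened in duplicate at 25 uM, then in concentration series if active, against radioligand binding to guinea pig brain membranes; filtration and scintillation counting at 1 h measured remaining bound ligand.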

Q: `CCC(=O)O[C@H]1CC[C@H]2[C@@H]3CCC4=CC(=O)CC[C@]4(C)[C@H]3CC[C@]12C` was tested. Which outcome did it give?
A: inactive

Q: With `C[C@]12CCC(=O)C=C1CC[C@@H]1[C@@H]2CC[C@]2(C)C(=O)CC[C@@H]12` as the compound, how does the AC50 read?
A: 11.3 µM (active)

Q: Which AC50 does the source give for `C[C@]12CCC(=O)C=C1CC[C@@H]1[C@@H]2CC[C@@]2(C)[C@H]1CC[C@]2(C)O` here?
A: 7.29 µM (active)

Q: For `Nc1ccc(-c2ccc(N)cc2)cc1`, which AC50 is on record?
A: 25 µM (active)

Q: `COS(=O)(=O)OC` was tested. Which outcome did it give?
A: inactive

Q: Which AC50 does the source give for `CCCCCCCCCC[N+](C)(C)CCCCCCCCCC` here?
A: 0.432 µM (active)

Q: For `CCCN(CCC)N=O`, which outcome is on record?
A: inactive

System: guinea pig Dopamine Transporter (DAT), gene 100714898
Assay: NVS_TR_gDAT: NovaScreen (NVS) Transporter Assay for guinea pig Dopamine Transporter (DAT) (AID 2283369);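 note: active compounds lower bound radioligand signal relative to DMSO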
Summary of the method: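 Test chemicals were incubated 2 h with guinea pig striatal membranes and a radioligand; bound label was separated by filtration and counted. Screening ran at 25 uM, followed by concentration-response testing to a 50 uM maximum.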

Q: Which outcome does the source give for `C[C@]12CCC(=O)C=C1CC[C@@H]1[C@@H]2CC[C@]2(C)C(=O)CC[C@@H]12` here?
A: inactive

Q: Which AC50 does the source give for `Oc1ccc(C(c2ccc(O)cc2)(C(F)(F)F)C(F)(F)F)cc1` here?
A: 16 µM (active)

Q: For `COc1ccc(O)c(C(C)(C)C)c1`, which AC50 is on record?
A: 16.6 µM (active)

Q: For `CCOC(=O)C(O)(c1ccc(Cl)cc1)c1ccc(Cl)cc1`, which AC50 is on record?
A: 14.3 µM (active)

Q: How did the outcome turn out when `Cc1cc(O)ccc1Cl` was run?
A: inactive

Q: `Nc1ccc(-c2ccc(N)cc2)cc1` was tested. Which AC50 did it give?
A: 12.8 µM (active)

Q: With `CC(C)(c1ccccc1)c1ccc(O)cc1` as the compound, how does the AC50 read?
A: 15.9 µM (active)

Q: For `O=NN(c1ccccc1)c1ccccc1`, which outcome is on record?
A: inactive

Q: Which AC50 does the source give for `CCC(C)(c1ccc(O)cc1)c1ccc(O)cc1` here?
A: 17.3 µM (active)

Q: Which AC50 does the source give for `CCCCCCCCCC[N+](C)(C)CCCCCCCCCC` here?
A: 25 µM (active)

Target: human Serotonin Transporter (SERT), SLC6A4 (gene 6532) (UniProt P31645)
Sequence (P31645 whole entry, looked up): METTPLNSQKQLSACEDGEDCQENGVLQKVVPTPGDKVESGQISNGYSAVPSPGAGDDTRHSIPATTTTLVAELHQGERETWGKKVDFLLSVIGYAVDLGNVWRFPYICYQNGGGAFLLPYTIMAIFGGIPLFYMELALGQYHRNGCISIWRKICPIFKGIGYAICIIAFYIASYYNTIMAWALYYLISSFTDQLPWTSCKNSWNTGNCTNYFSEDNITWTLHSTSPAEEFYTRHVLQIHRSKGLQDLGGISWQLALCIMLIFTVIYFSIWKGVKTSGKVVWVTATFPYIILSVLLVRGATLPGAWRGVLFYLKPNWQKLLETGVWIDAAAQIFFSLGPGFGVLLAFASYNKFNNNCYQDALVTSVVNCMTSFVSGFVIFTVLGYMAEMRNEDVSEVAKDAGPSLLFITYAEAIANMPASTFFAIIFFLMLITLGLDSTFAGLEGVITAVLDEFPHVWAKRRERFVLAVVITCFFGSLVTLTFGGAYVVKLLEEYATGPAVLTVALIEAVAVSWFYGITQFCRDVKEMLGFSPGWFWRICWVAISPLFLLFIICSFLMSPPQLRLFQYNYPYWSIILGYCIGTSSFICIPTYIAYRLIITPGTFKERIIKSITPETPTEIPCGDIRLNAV
Assay: NVS_TR_hSERT: NovaScreen (NVS) Transporter Assay for human Serotonin Transporter (SERT) (AID 2283372)
Summary of the method: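 Human platelet membrane preparation; displacement of radioligand from serotonin transporter measured after 1 h by filtration and scintillation counting. Single 25 uM duplicate screen, then concentration series for actives, with DMSO as negative baseline.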

Q: `Cc1ccccc1CO[C@@H]1C[C@@]2(C(C)C)CC[C@]1(C)O2` was tested. Which AC50 did it give?
A: 4.86 µM (active)

Q: With `CC1=C2C[C@H]3[C@@H](CC=C4C[C@@H](O)CC[C@@]43C)[C@@H]2CC[C@]12O[C@@H]1C[C@H](C)CN[C@H]1[C@H]2C` as the compound, how does the outcome read?
A: inactive

Q: How did the AC50 turn out when `CCCCCCCCCC[N+](C)(C)CCCCCCCCCC` was run?
A: 13.4 µM (active)

Target: human Dopamine Transporter (DAT), SLC6A3 (gene 6531) (UniProt Q01959)
Sequence (Q01959 whole entry, looked up): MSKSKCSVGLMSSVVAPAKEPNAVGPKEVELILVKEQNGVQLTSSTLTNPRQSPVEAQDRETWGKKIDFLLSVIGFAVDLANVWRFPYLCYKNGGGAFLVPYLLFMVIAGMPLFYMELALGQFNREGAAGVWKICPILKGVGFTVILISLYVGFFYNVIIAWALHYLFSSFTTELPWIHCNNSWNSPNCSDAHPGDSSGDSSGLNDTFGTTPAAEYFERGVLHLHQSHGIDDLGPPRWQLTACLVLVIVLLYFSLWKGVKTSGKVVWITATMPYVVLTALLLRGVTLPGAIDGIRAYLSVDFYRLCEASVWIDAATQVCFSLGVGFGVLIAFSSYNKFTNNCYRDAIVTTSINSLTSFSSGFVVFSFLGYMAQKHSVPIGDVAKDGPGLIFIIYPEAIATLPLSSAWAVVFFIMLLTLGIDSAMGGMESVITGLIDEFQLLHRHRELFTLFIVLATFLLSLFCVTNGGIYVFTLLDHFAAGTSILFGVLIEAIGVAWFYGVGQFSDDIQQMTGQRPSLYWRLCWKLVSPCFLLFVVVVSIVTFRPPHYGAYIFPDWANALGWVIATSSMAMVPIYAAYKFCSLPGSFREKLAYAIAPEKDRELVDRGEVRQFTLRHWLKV
Assay: NVS_TR_hDAT: NovaScreen (NVS) Transporter Assay for human Dopamine Transporter (DAT) (AID 2283374);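 note: activity means loss of bound radioligand signal relative to DMSO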
Summary of the method: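 Extracted human SLC6A3 protein incubated 1 h with radioligand and test chemical; bound fraction separated on filters and counted. Single 25 uM duplicate screen preceded concentration-response follow-up; positive and negative controls on every plate.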

Q: With `Cc1ccccc1CO[C@@H]1C[C@@]2(C(C)C)CC[C@]1(C)O2` as the compound, how does the AC50 read?
A: 11.2 µM (active)

Q: With `Oc1ccc(C(c2ccc(O)cc2)(C(F)(F)F)C(F)(F)F)cc1` as the compound, how does the AC50 read?
A: 30.9 µM (active)

Q: How did the AC50 turn out when `COc1ccc(O)c(C(C)(C)C)c1` was run?
A: 8.78 µM (active)

Q: Which outcome does the source give for `C[C@]12CCC(=O)C=C1CC[C@@H]1[C@@H]2CC[C@@]2(C)[C@H]1CC[C@]2(C)O` here?
A: inactive

Q: How did the AC50 turn out when `CCOC(=O)C(O)(c1ccc(Cl)cc1)c1ccc(Cl)cc1` was run?
A: 3.45 µM (active)

Q: How did the outcome turn out when `Nc1ccc(-c2ccc(N)cc2)cc1` was run?
A: inactive

Q: With `Cc1cc(-c2ccc(N)c(C)c2)ccc1N` as the compound, how does the AC50 read?
A: 19.5 µM (active)

Q: Which outcome does the source give for `ClC(Cl)=C(c1ccc(Cl)cc1)c1ccc(Cl)cc1` here?
A: inactive

Q: For `CC(C)(c1ccccc1)c1ccc(O)cc1`, which AC50 is on record?
A: 5.98 µM (active)

Q: For `CCC(C)(c1ccc(O)cc1)c1ccc(O)cc1`, which AC50 is on record?
A: 7.9 µM (active)

Q: How did the AC50 turn out when `CCCCCCCCCC[N+](C)(C)CCCCCCCCCC` was run?
A: 5.73 µM (active)

Q: For `CCCCCCOC(=O)c1ccccc1C(=O)OCCCCCC`, which outcome is on record?
A: inactive

Target: rat Serotonin Transporter (SERT), Slc6a4 (gene 25553) (UniProt P31652)
Sequence (P31652 whole entry, looked up): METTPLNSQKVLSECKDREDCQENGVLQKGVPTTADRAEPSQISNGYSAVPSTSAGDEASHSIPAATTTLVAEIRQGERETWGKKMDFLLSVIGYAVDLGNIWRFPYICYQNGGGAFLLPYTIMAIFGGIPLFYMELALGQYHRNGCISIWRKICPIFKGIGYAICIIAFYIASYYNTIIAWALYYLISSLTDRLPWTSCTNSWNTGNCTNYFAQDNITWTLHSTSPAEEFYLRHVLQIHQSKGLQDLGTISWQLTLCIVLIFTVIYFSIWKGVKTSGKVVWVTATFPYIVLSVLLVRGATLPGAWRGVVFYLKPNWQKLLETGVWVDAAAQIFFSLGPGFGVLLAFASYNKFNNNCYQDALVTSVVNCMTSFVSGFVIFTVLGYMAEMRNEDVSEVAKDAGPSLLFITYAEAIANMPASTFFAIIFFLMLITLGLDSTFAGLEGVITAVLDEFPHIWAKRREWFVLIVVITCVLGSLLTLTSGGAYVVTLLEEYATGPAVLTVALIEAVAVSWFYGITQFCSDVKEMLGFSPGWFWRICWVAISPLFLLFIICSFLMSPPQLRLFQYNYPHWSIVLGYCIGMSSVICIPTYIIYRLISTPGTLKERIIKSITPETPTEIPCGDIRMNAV
Assay: NVS_TR_rSERT: NovaScreen (NVS) Transporter Assay for rat Serotonin Transporter (SERT) (AID 2283375)
Summary of the method: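 Steps: rat forebrain membranes dosed with chemical (25 uM duplicate primary; concentration series for actives); 1 h incubation; labelled ligand bound, filtered, counted by scintillation. Activity scored as signal loss vs DMSO.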

Q: Which AC50 does the source give for `Cc1ccccc1CO[C@@H]1C[C@@]2(C(C)C)CC[C@]1(C)O2` here?
A: 6.62 µM (active)

Q: For `O=C(N[C@H]1CN2CCC1CC2)c1cc2ccoc2cn1`, which AC50 is on record?
A: 12.1 µM (active)

Q: How did the AC50 turn out when `CCCCCCCCCC[N+](C)(C)CCCCCCCCCC` was run?
A: 12.6 µM (active)

Target: Norway rat Vesicular Monoamine Transporter (VMAT2), neurotransmitter transporter, Slc18a2 (gene 25549) (UniProt Q01827)
Sequence (Q01827 whole entry, looked up): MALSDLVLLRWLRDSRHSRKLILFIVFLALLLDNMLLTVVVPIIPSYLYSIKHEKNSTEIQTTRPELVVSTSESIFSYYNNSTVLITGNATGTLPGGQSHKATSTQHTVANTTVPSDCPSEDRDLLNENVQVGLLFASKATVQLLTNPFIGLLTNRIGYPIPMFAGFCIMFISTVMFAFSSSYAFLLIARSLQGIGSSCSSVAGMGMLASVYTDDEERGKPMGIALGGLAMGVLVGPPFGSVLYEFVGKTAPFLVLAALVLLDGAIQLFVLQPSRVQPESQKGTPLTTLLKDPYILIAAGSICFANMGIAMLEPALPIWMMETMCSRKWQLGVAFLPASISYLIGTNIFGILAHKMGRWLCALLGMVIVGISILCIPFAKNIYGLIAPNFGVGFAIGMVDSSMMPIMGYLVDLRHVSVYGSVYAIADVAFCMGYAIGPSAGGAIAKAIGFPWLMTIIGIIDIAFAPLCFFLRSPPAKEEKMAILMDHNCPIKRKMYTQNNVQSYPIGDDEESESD
Assay: NVS_TR_rVMAT2: NovaScreen (NVS) Transporter Assay for Norway rat Vesicular Monoamine Transporter (VMAT2), neurotransmitter transporter (AID 2283376);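 note: actives lower the bound radioligand signal below the DMSO level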
Summary of the method: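 Binding endpoint from rat forebrain tissue, cell-free; 1 h incubation; filtered radioligand counted; 25 uM duplicate primary then dose series; DMSO negative control.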

Q: With `Cc1cc2c3c(c1)C(c1ccccc1)=N[C@@H](NC(=O)c1ccncc1)C(=O)N3CC2` as the compound, how does the outcome read?
A: inactive

Q: For `Oc1ccc(C(c2ccc(O)cc2)(C(F)(F)F)C(F)(F)F)cc1`, which AC50 is on record?
A: 7.78 µM (active)

Q: For `ClC(Cl)=C(c1ccc(Cl)cc1)c1ccc(Cl)cc1`, which outcome is on record?
A: inactive

Q: How did the AC50 turn out when `CCC(C)(c1ccc(O)cc1)c1ccc(O)cc1` was run?
A: 5.28 µM (active)

Q: Which outcome does the source give for `CC1=C2C[C@H]3[C@@H](CC=C4C[C@@H](O)CC[C@@]43C)[C@@H]2CC[C@]12O[C@@H]1C[C@H](C)CN[C@H]1[C@H]2C` here?
A: inactive

Q: How did the AC50 turn out when `CCCCCCCCCC[N+](C)(C)CCCCCCCCCC` was run?
A: 13.4 µM (active)

Q: For `Nn1cnnc1`, which AC50 is on record?
A: 10.9 µM (active)
